Where a name gives a salt, the structure may show the parent alone.

This assay relates to replication-induced senescent mouse newborn dermal fibroblasts (NBF). The assay is described as follows: relative cell viability of senescent cells (fraction); higher = less killing of senescent cells. The following applies: 1 µM; 3 days. The method, then: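 Replication-induced senescent newborn mouse skin fibroblasts (NBFs) in 24-well plates were treated with a Selleck FDA-approved drug library at 1 µM for 3 days.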
For `CCCCC1=NC2(CCCC2)C(=O)N1Cc1ccc(-c2ccccc2-c2nnn[nH]2)cc1` [Irbesartan], the relative cell viability stood at 0.868.

On to `COc1cc(/C=C/C(=O)CC(=O)/C=C/c2ccc(O)c(OC)c2)ccc1O` [Curcumin], for which the relative cell viability was 0.768.

Consider `CN(C)CCOC(c1ccccc1)c1ccccc1` [Diphenhydramine HCl], for which the relative cell viability came to 1.14.

Compound `CCOc1ccc(Cc2cc([C@@H]3O[C@H](CO)[C@@H](O)[C@H](O)[C@H]3O)ccc2Cl)cc1` [Dapagliflozin] displayed a relative cell viability of 1.2.

As for `C[C@H](Cn1cnc2c(N)ncnc21)OCP(=O)(O)O` [Tenofovir], the relative cell viability is 0.893.

As for `CN/C(=N\CCSCc1nc[nH]c1C)NC#N` [Cimetidine], the relative cell viability came to 1.01.

The compound `CO[C@H]1/C=C/O[C@@]2(C)Oc3c(C)c(O)c4c(O)c(c(/C=N/N5CCN(C)CC5)c(O)c4c3C2=O)NC(=O)/C(C)=C\C=C\[C@H](C)[C@H](O)[C@@H](C)[C@@H](O)[C@@H](C)[C@H](OC(C)=O)[C@@H]1C` [Rifampin] gave a relative cell viability of 1.11.

As to `CC(C(=O)O)c1cccc(Oc2ccccc2)c1` (centres undefined) [Fenoprofen Calcium], the relative cell viability came out at 1.13.

`NC(=O)c1cnccn1` [Pyrazinamide] registered a relative cell viability of 1.17.

The compound `CC(=O)N[C@@H](CS)C(=O)O` [Acetylcysteine] showed a relative cell viability of 0.834.

As to `COC(=O)C1=C(C)NC(C)=C(C(=O)OC)C1c1ccccc1[N+](=O)[O-]` [Nifedipine], the relative cell viability was 1.01.

The compound `C[C@H](CCC(=O)O)[C@H]1CC[C@H]2[C@@H]3[C@H](O)C[C@@H]4C[C@H](O)CC[C@]4(C)[C@H]3CC[C@]12C` [Chenodeoxycholic Acid] had a relative cell viability of 1.06.

`O=C(/C=C/c1cccc(S(=O)(=O)Nc2ccccc2)c1)NO` [Belinostat (PXD101)] had a relative cell viability of 0.941.

With `CC(C(=O)O)c1ccc(C(=O)c2cccs2)cc1` (centres undefined) [Suprofen], the relative cell viability amounted to 0.929.

`CCCNC(C)C(=O)Nc1ccccc1C` (centres undefined) [Prilocaine] had a relative cell viability of 0.827.

Consider `C=CCNC1=C2C[C@@H](C)C[C@H](OC)[C@H](O)[C@@H](C)/C=C(\C)[C@H](OC(N)=O)[C@@H](OC)/C=C\C=C(/C)C(=O)NC(=CC1=O)C2=O` [Tanespimycin (17-AAG)], for which the relative cell viability was determined as 0.966.

The compound `Nc1nc2ccc(OC(F)(F)F)cc2s1` [Riluzole] came in with a relative cell viability of 0.836.

The compound `Cc1[nH]c2ccccc2c1CCNCc1ccc(/C=C/C(=O)NO)cc1` [Panobinostat (LBH589)] displayed a relative cell viability of 1.08.

Take `Cc1ccc(NC(=O)c2ccc(CN3CCN(C)CC3)cc2)cc1Nc1nccc(-c2cccnc2)n1` [Imatinib (STI571)]: the relative cell viability is 1.12.

For `CN(C)CCC(c1ccc(Cl)cc1)c1ccccn1` (centres undefined) [Chlorpheniramine Maleate], the relative cell viability was determined as 0.208.

Consider `COc1ccc2cc([C@H](C)C(=O)O)ccc2c1` [Naproxen Sodium], for which the relative cell viability was determined as 0.686.

`CC1Cc2ccccc2N1NC(=O)c1ccc(Cl)c(S(N)(=O)=O)c1` (centres undefined) [Indapamide]: the relative cell viability was found to be 0.965.

The compound `C[C@]12C=CC(=O)C=C1CC[C@@H]1[C@@H]2C(=O)C[C@@]2(C)[C@H]1CC[C@]2(O)C(=O)CO` [Prednisone] yielded a relative cell viability of 0.875.

For the compound `COC(=O)Nc1nc2cc(C(=O)c3ccc(F)cc3)ccc2[nH]1` [Flubendazole], the relative cell viability was 0.886.

Consider `Nc1nc(=O)n([C@@H]2CS[C@H](CO)O2)cc1F` [Emtricitabine], for which the relative cell viability was 1.04.

As to `CNC(=O)c1cc(Oc2ccc(NC(=O)Nc3ccc(Cl)c(C(F)(F)F)c3)cc2)ccn1` [Sorafenib Tosylate], the relative cell viability was 0.528.

With `COc1c(N2C[C@@H]3CCCN[C@@H]3C2)c(F)cc2c(=O)c(C(=O)O)cn(C3CC3)c12` [Moxifloxacin HCl], the relative cell viability stood at 1.03.

`CCC[S+]([O-])c1ccc2[nH]c(NC(=O)OC)nc2c1` (centres undefined) [Albendazole Oxide] registered a relative cell viability of 0.993.

Consider `C[C@]12CC[C@@H]3c4ccc(O)cc4C[C@@H](CCCCCCCCC[S+]([O-])CCCC(F)(F)C(F)(F)F)[C@H]3[C@@H]1CC[C@@H]2O` (some centres undefined) [Fulvestrant], for which the relative cell viability amounted to 0.971.

The compound `C[C@H]1C[C@H]2[C@@H]3CCC4=CC(=O)C=C[C@]4(C)[C@H]3C(=O)C[C@]2(C)[C@@]1(O)C(=O)CO` [Meprednisone] displayed a relative cell viability of 1.09.

`CCCCCCCCCCC[C@@H](C[C@@H]1OC(=O)[C@H]1CCCCCC)OC(=O)[C@H](CC(C)C)NC=O` [Orlistat] showed a relative cell viability of 0.998.

The compound `CC(C)c1cc(C(=O)N2Cc3ccc(CN4CCN(C)CC4)cc3C2)c(O)cc1O` had a relative cell viability of 0.0951.

Regarding `Clc1ccc(C(c2ccccc2Cl)C(Cl)Cl)cc1` (centres undefined) [Mitotane], the relative cell viability was found to be 1.16.

As for `CC/C(=C(/CC)c1ccc(O)cc1)c1ccc(O)cc1` [Diethylstilbestrol], the relative cell viability was determined as 1.06.

The values above are taken from the supplement of paper PMC7184167.
